From PubChem BioAssay (NCATS)
Results filed as inconclusive are left out. Activity calls are given as the source filed them. The call rests on the fitted dose curve; in most records, active means well fitted curve in the direction sought with a large enough effect; inconclusive means small, poorly fitted or top-dose-only effect, or another doubt; inactive means no such curve, though single readings can be large; an effect the other way counts as inactive or inconclusive.

Experiments:
[1] = NS1 protein of Zika virus - qHTS assay to identify small molecule inhibitors in human HEK 293 cells (AID 1347053); further: series mostly up to about 46 µM; nearly all actives have a fitted effect of over 55% in size
Summary of the method: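 Compound-treated (1 h pre-infection) HEK 293 cells infected with ZIKV MR766, MOI = 0.5; after 24 h at 37 C, NS1 read by TR-FRET; data normalized to uninfected and infected controls.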

[2] = qHTS of pediatric cancer cell lines to identify multiple opportunities for drug repurposing: Primary screen for DAOY cells (AID 1347090); further: series mostly up to about 46 µM; nearly all actives have a fitted effect of over 55% in size
Summary of the method: (§1)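 Cell viability, CellTiter-Glo luminescence; 500-1,000 cells/well, 8- or 11-point titration, 48 h compound exposure at 37 degrees C, 5% CO2. Controls: DMSO neutral, bortezomib 2.3 µM final as positive.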

[3] = qHTS of pediatric cancer cell lines to identify multiple opportunities for drug repurposing: Primary screen for SJ-GBM2 cells (AID 1347091)
Summary of the method: as §1

[4] = qHTS of pediatric cancer cell lines to identify multiple opportunities for drug repurposing: Primary screen for A673 cells (AID 1347092); further: nearly all actives have a fitted effect of over 45% in size
Summary of the method: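 Cells are plated, rested 5 h, dosed by pintool, incubated 48 h, then lysed with CellTiter-Glo and read by luminescence. DMSO is the neutral control; bortezomib at 2.3 uM final is the positive control.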

[5] = qHTS of pediatric cancer cell lines to identify multiple opportunities for drug repurposing: Primary screen for SK-N-MC cells (AID 1347093); further: series mostly up to about 46 µM
Summary of the method: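 Metabolically active cells were quantified by ATP-dependent luminescence (CellTiter-Glo, 15 min at room temperature) following 48 h treatment. Cells had been plated at 500-1,000 per well and settled for 5 h beforehand.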

[6] = qHTS of pediatric cancer cell lines to identify multiple opportunities for drug repurposing: Primary screen for BT-37 cells (AID 1347094); further: series mostly up to about 57 µM
Summary of the method: (§2)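 Readout: CellTiter-Glo luminescence, 48 h treatment. Controls DMSO (neutral) and bortezomib 2.3 µM final (positive). Potency and efficacy taken from primary-screen concentration-response curves.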

[7] = qHTS of pediatric cancer cell lines to identify multiple opportunities for drug repurposing: Primary screen for NB-EBc1 cells (AID 1347095)
Summary of the method: as §2

[8] = qHTS of pediatric cancer cell lines to identify multiple opportunities for drug repurposing: Primary screen for Saos-2 cells (AID 1347097); further: nearly all actives have a fitted effect of over 40% in size
Summary of the method: as §2

[9] = qHTS of pediatric cancer cell lines to identify multiple opportunities for drug repurposing: Primary screen for SK-N-SH cells (AID 1347098); further: nearly all actives have a fitted effect of over 65% in size
Summary of the method: (§3)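 Cells (500-1,000/well) rested 5 h, then received compounds for 48 h; metabolically active cells were measured by CellTiter-Glo luminescence. Final concentrations spanned up to 46 µM (MIPE, 11-point) or 0.59 nM-46 µM (NPC, 8-point) in primary screens, 11-point in follow-ups.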

[10] = qHTS of pediatric cancer cell lines to identify multiple opportunities for drug repurposing: Primary screen for NB1643 cells (AID 1347099); further: nearly all actives have a fitted effect of over 50% in size
Summary of the method: as §2

[11] = qHTS of pediatric cancer cell lines to identify multiple opportunities for drug repurposing: Primary screen for LAN-5 cells (AID 1347100)
Summary of the method: as §3

[12] = qHTS of pediatric cancer cell lines to identify multiple opportunities for drug repurposing: Primary screen for U-2 OS cells (AID 1347096); further: nearly all actives have a fitted effect of over 50% in size
Summary of the method: as §3

Measured: Potency

COCCCOc1ccnc(CS(=O)c2nc3ccccc3[nH]2)c1C (stereo not given)
inactive: [1] | [2] | [3] | [4] | [5] | [6] | [7] | [8] | [9] | [10] | [11]

CC(S)C(=O)NCC(=O)O (stereo not given)
inactive: [1] | [2] | [5] | [6] | [12] | [8] | [9]

O=C(CS(=O)Cc1ccco1)NCC=CCOc1cc(CN2CCCCC2)ccn1 (stereo not given)
inactive: [1] | [2] | [3] | [6] | [12] | [8] | [11]
